Experimental data as given in the supplement of paper PMC5734697.

Each compound was assayed on Caenorhabditis elegans (assay: growth (movement index) relative to DMSO control, secondary screen (log2 fold change); higher = more growth (less anthelmintic activity)). Details: 10 µM, 5 days, 20 °C, stage: L1 start.
Description: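 C. elegans growth assay: synchronised L1 larvae (~20 per well) in S-complete medium with HB101 E. coli were grown in 96-well plates with Pathogen Box compound at 10 µM (1% DMSO) for 5 days at 20 °C. Motility/growth was quantified by whole-plate movie imaging (INVAPP/Paragon movement index). The score is the log2 fold change of the median movement of 5 replicate wells (on different plates) relative to DMSO-only wells. The secondary screen retested the top 20 hits with the same library material (n = 5, 10 µM).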
With `CN1CCN(c2cc(-c3ccc(F)cc3)nc(-c3ccncc3)n2)CC1` the “growth (log2)” value was -2.12. For `COC(=O)Nc1nc2cc(C(=O)c3ccccc3)ccc2[nH]1`, the “growth (log2)” value was -5.72. In the case of `CC(C)n1ncc2c(C(=O)NCC(c3cccs3)N3CCOCC3)cc(-c3ccccc3)nc21` (stereo not drawn), the “growth (log2)” value is reported as -8.04. In the case of `CC(=O)OCC1OC([S-])C(OC(C)=O)C(OC(C)=O)C1OC(C)=O.CCP(CC)CC.[Au+]` (stereo not drawn), the “growth (log2)” value is reported as -7.16. In the case of `Cc1cc(C(=O)Nc2ccc(-c3ccccc3)cc2)no1`, the “growth (log2)” value is reported as -6.92. In the case of `COC(=O)C1=C(C)NC(C)=C(C(=O)OC(C)C)C1c1cccc2nonc12` (stereo not drawn), the “growth (log2)” value is reported as -1.42. `Nc1ccc(C(=O)Nc2ccc(-c3nc4ccccc4o3)cc2)cc1` was tested, and the “growth (log2)” value was -5.41. For `CC(C)n1nc(-c2cc3c(Cl)cccc3[nH]2)c2c(N)ncnc21`, the “growth (log2)” value was -1.13. `CCc1ccc([C@@H]2C[C@H](C(F)(F)F)n3ncc(C(=O)NCc4ccc(OC)cc4)c3N2)cc1` was tested, and the “growth (log2)” value was -3.6. For `Clc1ccc(-n2cc(COc3ccnc4ccccc34)nn2)cc1`, the “growth (log2)” value was -2.02. For `O=C(Nc1ccc(F)c(-c2nc3cc(-c4ccccc4)cnc3[nH]2)c1)N1CCCC1`, the “growth (log2)” value was -4.01. With `CC(C)(C)CN1C(=O)C(c2ccccc2)(c2ccccc2)N=C1N` the “growth (log2)” value was -5.87. For `O=C(Nc1cccnc1)c1c(O)c2cccc3c2n(c1=O)CC3`, the “growth (log2)” value was -4.82. `CC(C)C(C(=O)Nc1ccc(S(=O)(=O)N(C)C)cc1)c1ccc(Cl)cc1` (stereo not drawn) was tested, and the “growth (log2)” value was -2.66. For `O=C(Nc1ccc2c(c1)B(O)OC2)c1ccccc1C(F)(F)F`, the “growth (log2)” value was -7.62. In the case of `O=C(Nc1nc(-c2ccccn2)cs1)C1CC1c1ccccc1F` (stereo not drawn), the “growth (log2)” value is reported as -0.836. In the case of `CCOC(=O)NC(=O)c1ccsc1NC(=O)c1nc2ccccc2s1`, the “growth (log2)” value is reported as -1.05. For `O=C(c1ccco1)N(CCCn1ccnc1)c1nc2c(Cl)cccc2s1`, the “growth (log2)” value was -3.66.
